# Screens (PubChem BioAssay)
# An excerpt weighted towards active compounds, which were near 4.7% of everything screened.
# D1 agonist – Allosteric Agonists of the Human D1 Dopamine Receptor: qHTS; D(1A) dopamine receptor (Homo sapiens), P21728; activation, % at 2 µM; HEK293 T-REx D1 cells, calcium flux, agonist mode; actives 1% (n = 360,000); further: 0% is about no effect
# Target sequence (P21728 whole entry, looked up): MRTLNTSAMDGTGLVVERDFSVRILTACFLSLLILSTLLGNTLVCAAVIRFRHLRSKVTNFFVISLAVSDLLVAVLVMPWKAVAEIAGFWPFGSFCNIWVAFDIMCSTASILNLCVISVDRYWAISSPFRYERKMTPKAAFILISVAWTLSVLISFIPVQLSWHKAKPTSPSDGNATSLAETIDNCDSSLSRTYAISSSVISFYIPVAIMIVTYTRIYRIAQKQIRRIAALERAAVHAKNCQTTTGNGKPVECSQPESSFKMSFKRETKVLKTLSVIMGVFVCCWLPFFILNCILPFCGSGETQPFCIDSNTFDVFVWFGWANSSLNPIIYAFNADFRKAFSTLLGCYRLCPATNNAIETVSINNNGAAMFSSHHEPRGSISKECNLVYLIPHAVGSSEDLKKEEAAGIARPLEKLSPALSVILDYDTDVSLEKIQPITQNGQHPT
#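 Inducible HEK293 T-REx D1 cells, force-coupled to calcium signalling, were plated at 4000 cells/well with tetracycline and held overnight at 30 C. After no-wash calcium dye loading, compound-evoked calcium rise over 180 s flagged agonists.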
# D1 potentiator – Potentiators of Human D1 Dopamine Receptor: qHTS. D(1A) dopamine receptor (Homo sapiens), P21728. actives 0.036% (n = 360,000). HEK293 TREx D1 cells, calcium flux, dopamine EC20 potentiation. potentiation, % at 10 µM; in the data active means potentiation above about 30%; further: 0% is about no effect
# D1 antag – Antagonist of Human D 1 Dopamine Receptor: qHTS; HEK293 TREx D1 cells, calcium flux, dopamine EC80; active compounds read low; AID 504652, 2011; actives 3.2% (n = 360,000); activity change, negative = inhibition, % at 10 µM; D(1A) dopamine receptor (Homo sapiens), P21728; in the data active means activity change below about -30%; further: on the % scale 0 is the no-effect control and ±100 the full control effect
#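 Antagonism measured as reduced calcium response to an EC80 dopamine addition following 180 s compound pre-read; cells were inducible HEK293 Trex D1 plated overnight at 30 C, read kinetically at 1 cycle/sec.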
# TRHR enhancer – qHTS for Small Molecule Agonists and Allosteric Enhancers of Human TRH Receptor: Primary Screen for Enhancers | actives 0.66% (n = 360,000) | enhancement, % at 2 µM | Thyrotropin-releasing hormone receptor (Homo sapiens), P34981 | TRHR cells, fluo-8 calcium fluorescence, EC20 TRH enhancement; in the data active means enhancement above about 30%; further: 0% is about no effect
#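 TRHR-expressing cells loaded with fluo-8 calcium dye were read kinetically (ex 480/em 530) during compound addition, then stimulated with an EC20 of TRH (10 nM final). Enhancement of the Gq-mediated intracellular calcium response was scored.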
# TRHR ag – qHTS for Small Molecule Agonists and Allosteric Enhancers of Human TRH Receptor: Primary Screen for Agonists | AID 493084, 2011 | activation, % at 2 µM | Thyrotropin-releasing hormone receptor (Homo sapiens), P34981 | actives 0.18% (n = 360,000) | TRHR cells, calcium flux fluo-8, FDSS agonist mode; further: 0% is about no effect
#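 Fluo-8-loaded TRHR cells; 10 s baseline, compound added, kinetic Ca2+ fluorescence read 1/s, agonist mode.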
# Active calls of the source: *; . = no result given; ! = not confirmed by another sample. Unless noted, no stated cut-off is given here; in the data, active means activation above about 30%; inactive means the rest.
SMILES,D1 agonist,D1 potentiator,D1 antag,TRHR enhancer,TRHR ag
CC1=NN(C(=O)c2ccc(Cn3cc([N+](=O)[O-])cn3)cc2)C(O)(C(F)(F)F)C1 (configuration not stated),41.8*,-7.2,7.2,-7.9,3.5
CCOC(=O)C1CCN(c2nc3c(S(=O)(=O)c4ccc(C)c(C)c4)nnn3c3ccc(Cl)cc23)CC1,2.1,-7.7,-5.3,-3.4,0.5
CCc1ccc(S(=O)(=O)c2nnn3c2nc(NC(C)C)c2sccc23)cc1,2.7,-7.0,-32.7*,-9.9,0.1
CC(C(=O)Oc1ccc2c(c1)OCO2)N1C(=O)c2ccccc2C1=O (configuration not stated),8.9,-8.4,-40.1*,-7.1,0.5
Cc1c(NS(=O)(=O)c2ccc(C(C)(C)C)cc2)c(=O)n(-c2ccccc2)n1C,-1.5,-2.0,3.5,2.1,-0.2
O=C(NC1CCN(Cc2ccc(Cl)cc2Cl)CC1)c1ccccc1,27.8,-28.1,-75.9*,-2.6,-1.1
Cc1csc(NC(=O)C2CCN(S(=O)(=O)c3ccccc3F)CC2)n1,23.7,-11.0,-37.7*,7.5,0.1
O=C1CN(C(=O)c2ccc(S(=O)(=O)N3CCCCC3)cc2)C(c2ccc(F)cc2)c2cc(Br)ccc2N1 (configuration not stated),4.3,0.7,4.6,-2.4,1.6
Cc1cc2nc(-c3cccc(NC(=O)c4cccc5ccccc45)c3)oc2cc1C,1.9,-0.8,4.5,-5.5,0.2
Clc1ccc2c(NCc3ccccc3)ccnc2c1,20.8,-4.8,-37.5*,16.6,2.0
CC(C)NC(=O)Cn1c(SCC(=O)N2CCc3ccccc3C2)nc2ccccc21,1.8,0.5,11.9,-11.5,-0.3
Cc1cc(Cl)ccc1NC(=O)CCS(=O)(=O)c1ccc2c(c1)CC(C)N2C(=O)C1CC1 (configuration not stated),14.0,-3.5,-29.9,-3.7,0.0
CC1CCN(CCOCCOc2ccc(Br)cc2Cl)CC1,13.1,-18.1,-33.4*,-3.1,1.1
CCOC(=O)N1CCC(N2Cc3cccc(C(=O)Nc4ccc(F)cc4)c3C2=O)CC1,-0.2,-1.6,-53.4*,-1.9,0.4
Cc1cccc(-n2c(N)c(-c3nc4ccccc4n3C)c3nc4ccccc4nc32)c1,59.6*,2.5,2.9,0.3,12.9
CCCc1cnc2c(c1SCC(=O)N1CCC(C)CC1)c(=O)n(C)c(=O)n2C,-4.0,-1.4,.,4.3,-0.3
CCOC(=O)c1ccc(NC(=S)N2CCCC(C(=O)N3CCCC3)C2)cc1 (configuration not stated),1.6,-9.8,-89.0*,2.9,0.0
CCC(=O)c1ccc(OCc2ccc(C#N)cc2)cc1,-0.5,-2.5,-36.8*,-6.4,0.3
Cc1ccc(S(=O)(=O)N2CCN(c3nc(CN4CCCC4)nc4sc(C)c(C)c34)CC2)cc1,0.4,5.3,-35.2*,1.2,0.1
C=CCN(CC=C)C(=O)c1ccc(OC2CCN(C(C)=O)CC2)c(OC)c1,4.4,3.0,-42.0*,3.5,0.2
COc1cc(/C=C(\C#N)c2nc3ccccc3o2)ccc1O,332.3*,5.0,-4.9,6.2,77.8*
Cc1ccc(NC(=O)C2CCN(S(=O)(=O)c3ccc4c(c3)NC(=O)C(C)S4)CC2)c(C)c1 (configuration not stated),8.3,0.9,-40.2*,-4.6,1.0
O=C(O/N=C/c1ccc2c(c1)OCO2)c1ccc([N+](=O)[O-])cc1,0.2,-7.0,14.2,-4.8,0.2
CCSC1=N/C(=C/c2ccsc2)C(=O)N1c1ccccc1,5.2,-11.5,-72.0*,-2.1,0.3
CCOC(=O)c1c(C)[nH]c(C(=O)O)c1C,3.2,-5.3,-2.0,-0.2,-0.3
SMILES,D1 agonist,D1 potentiator,D1 antag,TRHR enhancer,TRHR ag
COC(=O)c1c(/N=C/N(C)C)sc2c1CCN(c1ncc(C(F)(F)F)cc1Cl)C2,23.5,-14.2,-30.8*,2.8,-0.2
C/C(=N/NC(N)=S)c1cc2ccc(O)cc2oc1=O,5.6,-4.7,5.6,1.5,3.6
Cc1cc(Cl)c(S(=O)(=O)N2CCCC2)cc1OCC(=O)NC1CCCCC1,5.1,-1.1,-12.7,-6.7,-0.4
CCN1CCN(c2ncc3c(n2)CCN(Cc2ccccc2C)C3)CC1,2.6,0.1,10.2,5.6,0.5
O=C1CC(NS(=O)(=O)c2ccc([N+](=O)[O-])cc2)CN1c1cccc(F)c1 (configuration not stated),11.5,-4.6,-1.7,1.5,0.6
Cn1nnnc1SCCNCc1ccccc1OCc1ccc(Cl)cc1,19.9,-10.8,19.4,-5.8,-0.1
O=[N+]([O-])c1ccc(-c2nc(Nc3cccc(O)c3)c3ccccc3n2)cc1,5.3,-9.2,-32.7*,-3.6,1.0
O=C(COc1ccccc1F)Nc1ccc2nc(SCC(=O)N3CCOCC3)sc2c1,16.3,-1.4,-13.2,-8.7,0.4
CN1CCN(C2=Cc3ccccc3Sc3cc(F)c(Cl)cc32)CC1,8.2,-10.2,-69.7*,6.8,0.8
O=C(Cn1c(=O)c2cccn2c2cccnc21)N1CCN(c2ccc(Cl)cc2)CC1,2.9,3.0,4.0,-2.9,0.0
Oc1ccc(Br)cc1/C=N/NC(=S)NCCc1ccccc1,2.8,-9.1,16.8,1.6,-0.1
Cc1ccc(OCC(=O)Nc2ccc3nc(SCC(=O)N4CCOCC4)sc3c2)cc1C,6.9,-0.8,-8.1,2.1,0.0
COc1cccc(/C=N/NC(=O)CNC(=O)c2ccncc2)c1O,2.2,0.0,-41.3*,14.1,0.7
CCOC(=O)CSc1nc2c([nH]c3ccccc32)c(=O)n1-c1ccc(OCC)cc1,3.3,1.2,8.2,1.6,0.4
Cc1ccc(CNC(=O)C2CCCN(c3nc4ccccc4n4cccc34)C2)cc1 (configuration not stated),1.3,1.3,4.6,0.7,0.1
Cc1ccccc1OCCC(=O)Nc1ccc(S(=O)(=O)N(C)C2CCN(C)CC2)cc1,55.4*,-1.1,-66.1*,3.7,-0.4
Oc1[nH]c2ccccc2c1N=Nc1ccccc1,10.7,5.0,57.7,3.7,2.4
Oc1ccc2nnc3c(Br)cnn3c2c1,171.0*,-2.3,1.3,-6.2,52.3*
